Activity calls are given as the source filed them. How the source made its calls: active means hit-call score of the fitted dose curve at least 0.9, where 1 is the maximum; inconclusive means response in the unintended direction; inactive means score below 0.9.

Chain of Estrogen receptor (Homo sapiens) (P03372 whole entry, looked up, the tested form may be a part): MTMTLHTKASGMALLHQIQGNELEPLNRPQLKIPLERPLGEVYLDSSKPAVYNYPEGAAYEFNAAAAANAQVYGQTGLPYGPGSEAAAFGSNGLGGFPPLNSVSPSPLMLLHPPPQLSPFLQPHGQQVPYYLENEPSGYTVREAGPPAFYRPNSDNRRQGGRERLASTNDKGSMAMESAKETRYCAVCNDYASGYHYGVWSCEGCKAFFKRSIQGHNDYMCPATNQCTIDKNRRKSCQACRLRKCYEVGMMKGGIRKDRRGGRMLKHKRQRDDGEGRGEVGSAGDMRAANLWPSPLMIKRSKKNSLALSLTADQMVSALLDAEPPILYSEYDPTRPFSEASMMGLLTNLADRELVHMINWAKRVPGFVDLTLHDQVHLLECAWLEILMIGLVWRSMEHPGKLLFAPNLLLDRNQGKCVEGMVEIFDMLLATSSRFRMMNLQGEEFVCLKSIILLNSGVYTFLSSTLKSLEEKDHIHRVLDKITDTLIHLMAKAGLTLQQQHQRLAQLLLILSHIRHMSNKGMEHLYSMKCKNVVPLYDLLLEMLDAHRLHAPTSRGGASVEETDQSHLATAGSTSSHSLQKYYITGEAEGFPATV

This assay concerns the target Estrogen receptor (Homo sapiens) (UniProt P03372). Nature of the assay: OT_ER_ERaERa_1440: Odyssey Thera (OT) 24-hour HEK293T Protein-Complementation Assay for Estrogen Receptor-alpha/-alpha Homodimer (AID 2283349).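 Further: hits raise fluorescence above DMSO for agonists and antagonists alike.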 How it is done:
OT_ER_ERaERa_1440 is a cell-based assay that uses HEK293T, a human kidney cell line, with measurements taken at 24 hours after chemical dosing in a 384-well plate.OT_ER_ERaERa_1440 is one of one assay component(s) measured or calculated from the OT_ER_ERaERa_1440 assay. It is designed to make measurements of protein fragment complementation, a form of binding reporter, as detected with fluorescence intensity signals by Protein-fragment Complementation technology.Data from the assay component OT_ER_ERaERa_1440 was analyzed into 1 assay endpoint. This assay endpoint, OT_ER_ERaERa_1440, was analyzed in the positive analysis fitting direction relative to DMSO as the negative control and baseline of activity. Using a type of binding reporter, measures of receptor for gain-of-signal activity can be used to understand the binding at the pathway-level as they relate to the gene ESR1. Furthermore, this assay endpoint can be referred to as a primary readout, because the performed assay has only produced 1 assay endpoint. To generalize the intended target to other relatable targets, this assay endpoint is annotated to the nuclear receptor intended target family, where the subfamily is steroidal.
Protein-fragment complementation assay, or PCA, is a method for the identification and quantification of protein-protein interactions. In the PCA, the proteins of interest ("bait" and "prey") are each covalently linked to fragments of a third protein (e.g. DHFR, which acts as a "reporter"). Interaction between the bait and the prey proteins brings the fragments of the reporter protein in close proximity to allow them to form a functional reporter protein whose activity can be measured. The OT ER alpha / ER alpha assay is a homodimer PCA of the ligand binding domain (amino acids 310-547) of human ER alpha stably expressed in HEK293T cells. […] Fluorescent signal in the basal state of the assay is very low and is primarily punctuate and cytoplasmic. Modulation of this assay is quantified as an increase in mean fluorescence intensity in the nucleus (for agonists) or in the nucleus and cytoplasm (antagonists) relative to vehicle controls, and can be quantified on a high content imaging device or a laser scanning cytometer. The latter instrument is favored for this assay because of the rapid mode of data acquisition, the ability to acquire data from the entire cell population in a well (as opposed to a fraction of the well on the high content devices) and the larger dynamic range typically achieved with this instrument. To assess sensitivity of the ER alpha/ER alpha LBD assay to ligand, cells were treated with the ER agonist 17 beta-estradiol (E2) in 10-point concentration- response format for 24 hours and monitored response on a laser scanning plate cytometer (Acumen eX3; TTP Lab Tech).
In the case of `N#Cc1cccnc1`, the compound was classed as inactive. Same read-out and setting: the value for `CCCCCCCCCCCCN(C)C` was “inactive”; that for `CC(C)=CC1C(C(=O)OCc2cccc(Oc3ccccc3)c2)C1(C)C` (centres undefined) was “inactive”; that for `Oc1c(Br)cc(Br)cc1Br` was “inactive”. Take `CC(O)(CS(=O)(=O)c1ccc(F)cc1)C(=O)Nc1ccc(C#N)c(C(F)(F)F)c1` (centres undefined): the compound was called inactive. On the same count and under the same terms, the value for `O=S1(=O)OC(c2cc(Br)c(O)c(Br)c2)(c2cc(Br)c(O)c(Br)c2)c2ccccc21` was “inactive”; that for `CC(=Cc1ccccc1)[N+](=O)[O-]` was “inactive”; that for `O=C(NC(=O)c1c(F)cccc1F)Nc1cc(Cl)c(OC(F)(F)C(F)C(F)(F)F)cc1Cl` (centres undefined) was “inactive”.

Regarding `CCC[CH2][Sn]([Cl])([Cl])[CH2]CCC`, the call was inactive. On the same count and under the same terms, the result for `C=CCN=C=S` reads “inactive”. In the case of `O=C(O)COc1ccc(Cl)cc1`, the call was inactive.

As for `CCOc1ccc(N)cc1`, the result was inactive. With `Cc1cc(Cl)ccc1OC(C)C(=O)O` (centres undefined), the compound was called inactive. Regarding `CNC(=O)O/N=C/C(C)(C)S(C)(=O)=O`, the result was inactive. With `CCCSP(=S)(OCC)Oc1ccc(SC)cc1` (centres undefined), the compound was classed as inactive.

Regarding `O=C(CCl)Nc1ccccc1`, the result was inactive. Same read-out and setting: the result for `O=CCCl` reads “inactive”; that for `O=C(NC(=O)c1c(F)cccc1F)Nc1ccc(Cl)cc1`, “inactive”. As to `CCOCn1c(-c2ccc(Cl)cc2)c(C#N)c(Br)c1C(F)(F)F`, the AC50 (as a rule, the concentration giving half of the maximal activity seen) is 12.4 µM (active). Turning to `CCN(CCO)CCO`, the outcome was inactive.

For the compound `O=S1OC[C@@H]2[C@H](CO1)[C@]1(Cl)C(Cl)=C(Cl)[C@@]2(Cl)C1(Cl)Cl` (some centres undefined), the compound was classed as inactive.

Consider `O=C1c2ccccc2C(=O)C1C(=O)C(c1ccccc1)c1ccc(Cl)cc1` (centres undefined), for which the result was inactive. Take `CC(C)N(C(=O)CCl)c1ccccc1`: the compound was classed as inactive. On the same count and under the same terms, the value for `N#CCC#N` was “inactive”.
